The values that follow come from PubChem BioAssay AID2280 (The Scripps Research Institute Molecular Screening Center, 2010).

For orientation: inhibition means the change of the read-out against control, counted positive when it falls.

The campaign covered roughly 320,000 compounds. About 1,400 (0.44%) were called active. The sample holds actives, similar compounds and a random draw of the others, so the mix is not that of the screen. Values without a mark were called inactive.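 The calls were made as follows: active = percent inhibition above a per-plate cutoff, the plate mean of test compounds plus 3 SD (cut at about 30% in these data); inactive = the rest.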

The assay deals with Female germline-specific tumor suppressor gld-1 (Caenorhabditis elegans) (UniProt Q17339). The assay can be described thus: GLD-1/TGE RNA complex disruptors, primary screen, biochemical, fluorescence polarization (AID 2280).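 Also: 0% = DMSO wells with GLD-1 and probe and 100% = wells lacking GLD-1.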 Particulars: purified GLD-1 + fluorescein TGE RNA, at 5.96 µM, active compounds read high.
Sequence of Female germline-specific tumor suppressor gld-1 (Caenorhabditis elegans) (Q17339 whole entry, looked up): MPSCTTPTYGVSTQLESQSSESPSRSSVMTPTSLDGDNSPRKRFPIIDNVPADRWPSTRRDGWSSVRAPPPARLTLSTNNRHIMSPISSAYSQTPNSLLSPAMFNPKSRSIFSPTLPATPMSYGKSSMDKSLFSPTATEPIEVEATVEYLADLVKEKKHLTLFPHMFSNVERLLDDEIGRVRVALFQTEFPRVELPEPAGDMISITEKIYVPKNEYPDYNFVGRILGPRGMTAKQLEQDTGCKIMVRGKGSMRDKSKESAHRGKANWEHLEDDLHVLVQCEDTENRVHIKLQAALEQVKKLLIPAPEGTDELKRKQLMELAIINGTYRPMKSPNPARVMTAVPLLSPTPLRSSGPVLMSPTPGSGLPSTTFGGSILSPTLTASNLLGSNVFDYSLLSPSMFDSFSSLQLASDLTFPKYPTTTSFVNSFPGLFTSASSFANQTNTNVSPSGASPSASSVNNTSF
On to `Cc1ccc(NC(=S)NC(=O)c2ccc(-c3ccccc3)cc2)cc1`, for which the inhibition is -3.26%.
Next, `COc1ccc(CCNS(=O)(=O)c2cc3c(cc2C)NC(=O)CO3)cc1OC`: 5.55%.
The figure for `COc1ccc(Nc2ccc([N+](=O)[O-])cn2)cn1` is 44.7% (active); for `CCCCn1ccnc1C(=O)c1cccc(S(=O)(=O)N2c3ccccc3CC2C)c1` (centres undefined) it is 0.24%; for `CCCCCCn1c(CN2CCCC(C)C2)nc2c1c(=O)n(C)c(=O)n2C` (centres undefined) it is 9.13%.
Next, `CCN(CC(=O)Nc1ccccc1OC)C(=O)Cn1cnc2ccccc2c1=O`: 4.15%; `O=C(NCCN1CCOCC1)[C@H](Cc1ccccc1)N1C(=O)c2ccccc2C1=O`: 5.89%.
Take `O=C(c1cc(=O)c2ccccc2o1)N1CCN(c2ccccc2)CC1`: the inhibition was -3.54%.
Regarding `O=C(OCC1OC(Oc2ccc(O)cc2)C(O)C(O)C1O)c1ccccc1` (centres undefined), the inhibition is 2.13%.
The figure for `Cc1ccccc1Nc1nc(N)nc(CN2CCN(c3ccccn3)CC2)n1` is 2.81%; for `Cc1ccccc1SCC(=O)OCC(=O)N1CC(=O)Nc2ccccc21` it is 1.92%.
The figure for `COC(=O)c1cc(CNC(=O)CC(C)c2ccccc2)ccc1OC` (centres undefined) is 31.6% (active); for `CCOC(=O)c1ccccc1CN1C(=O)c2ccccc2S1(=O)=O` it is 1.98%.
Next, `C=CCN1C=C2C(=O)C(C)(OC(=O)CCc3ccccc3)C(=O)C=C2C=C1c1ccc(C#N)cc1` (centres undefined): 18.7%; `CCC(=NC1CC(C)(C)NC(C)(C)C1)C1=C(O)CC(C)(C)CC1=O`: 0.57%; `COC/C=C/C1=CC2=CC(=O)C(C)(OC(=O)CCC(=O)OC)C(=O)C2=CO1` (centres undefined): 46.7% (active).
In the case of `COc1ccc(N2CC(C(=O)NCCN3C(=O)S/C(=C\c4cccnc4)C3=O)CC2=O)c(OC)c1` (centres undefined), the inhibition is 118% (active).
The figure for `CC1=C(C(=O)OCc2ccccc2)C(c2ccco2)n2ncnc2N1` (centres undefined) is 0.86%.
The figure for `Cc1cccc(N=C2NC(=O)CS2)c1C` is 5.66%; for `CCOC(=O)c1c(N)nn(C(=O)c2ccccc2)c1-c1ccccc1` it is 7.39%; for `CC(C)(C)c1ccc(Cn2nnc3c(=O)[nH]c(C4CCCN(C(=O)c5ccco5)C4)nc32)cc1` (centres undefined) it is 4.28%.
Next, `CC1CC(C)CN(S(=O)(=O)c2cccc(C(=O)N3C(=O)c4cccc(N)c4C3=O)c2)C1` (centres undefined): 31.4% (active).
As for `CCCCNc1c(-c2cccc(Sc3ccc(OC)cc3)c2)nc2ccccn12`, the inhibition was 2.4%.
Take `Cc1ccc(C)c(S(=O)(=O)N2CCN(C(=O)Nc3ccccc3)CC2)c1`: the inhibition was 34.2% (active).
Next, `COc1cc(OC)cc(-c2c(C#Cc3ccsc3)c3cc(-c4ccc(OC)cc4F)ccc3n2C)c1`: -36.1%; `CC(C)(C)OC(=O)NCCCC1=CC2=CC(=O)C(C)(OC(=O)c3ccco3)C(=O)C2=CO1` (centres undefined): 86.5% (active); `Cc1ccc(C)c(OCCC(=O)OCC(=O)N2CCN(c3ccccc3)CC2)c1`: -2.09%.
The figure for `COCCn1c(SCC(=O)N2CCCCCC2)nc2c(c1=O)SCC2` is -2.72%.
Next, `CCOCCOCCC(C(=O)O)P(=O)(c1ccccc1)c1ccccc1` (centres undefined): 6.44%.
As to `COc1ccc(C2=CC(c3cccc(OC)c3)n3nnnc3N2)cc1` (centres undefined), the inhibition was 14.6%.
Next, `Cc1ccc(NC(=O)c2ccc(Cl)nc2)cc1S(=O)(=O)N1CCOCC1`: -0.28%; `CCOc1cc(C2C(C(=O)OC)=CN(C3CCCC3)C=C2C(=O)OC)cc(Br)c1O`: 44.7% (active).
The figure for `CC(NC(=O)c1ccco1)c1ccc2c(c1)OCO2` (centres undefined) is -0.47%; for `COc1ccc(C(C)=O)cc1COC(=O)Cn1cnc2ccccc2c1=O` it is -1.6%; for `CCC(=O)Nc1ccc(S(=O)(=O)Nc2c(NC)c3ccccc3oc2=O)cc1` it is 0.71%.
Next, `COc1ccc(-c2onc3ccc(C(C)=O)cc23)cc1`: 169% (active).
For `COc1ncnc2c1N=C1CC(C)(C)CC(N)=C1S2`, the inhibition was 112% (active).
Next, `COc1ccccc1C(=O)NCCC(=O)NCC(c1ccco1)N1CCCCC1` (centres undefined): 3.67%.
Next, `CCCCN(C(=O)CSCC(=O)Nc1ccc(OC)cc1)c1c(N)n(CCC)c(=O)[nH]c1=O`: 4.96%; `COc1ccc(-c2nc(CS(=O)CC(=O)NCc3ccccc3)c(C)o2)cc1OC` (centres undefined): -5.15%.
The figure for `CC(C)c1nc2sc3c(c2c(=O)n1N)CC(C)(C)OC3` is 2.68%; for `Cc1ccc(S(=O)(=O)Nc2nc(CN3CCOCC3)nc3sc(C)c(C)c23)cc1` it is -15.1%.
For the compound `COCCN(C(=O)c1ccccc1F)c1c(N)n(Cc2ccccc2)c(=O)[nH]c1=O`, the inhibition is 1.28%.
Next, `O=C(Nc1ccccc1)N1CCN(C(=O)Nc2ccccc2)CC1`: 3.08%.
Next, `CCC(C)[C@H](NC(=O)N1CCn2c1nc1ccccc12)C(=O)NCc1ccc(OC)cc1` (some centres undefined): 12.5%; `CCOc1ccc2nc(N3CCCN(C(=O)Nc4ccccc4C)CC3)c(C#N)cc2c1`: 42% (active).
Regarding `CC1(C)CCc2nc(SCc3ccccc3)c(C#N)cc2C1`, the inhibition was 6.74%.
Next, `COc1ccc2[nH]c(=O)c(CN(Cc3cccnc3)S(=O)(=O)c3ccccc3F)cc2c1`: 8.84%; `CC(OC(=O)c1ccc2noc(-c3ccccc3)c2c1)C(N)=O` (centres undefined): 6.97%.
For `N#CCCN(C(=O)COC(=O)c1ccc2c(c1)OCCO2)c1ccccc1`, the inhibition was 0.3%.
The figure for `O=C(CN1CCOC1=O)N1CCCC(Nc2ccc(F)c(F)c2)C1` (centres undefined) is -0.97%; for `Nc1nonc1-c1nc2ccccc2n1Cc1ccc(F)cc1` it is 1.28%; for `COc1ccc(NC(=O)CN(C)C(=O)c2cc(-c3ccc(C)o3)nc3ccccc23)cc1` it is 1.85%.
On to `CSc1ccc(S(=O)(=O)N2CCC(C(=O)NCc3ccncc3)CC2)cc1`, for which the inhibition was -3.16%.
The figure for `CC1(C)CC[C@]2(C(=O)O)CC[C@]3(C)C(=CCC4[C@@]5(C)CC[C@H](O)C(C)(C)C5[C@H](O)C[C@]43C)[C@@H]2C1` (some centres undefined) is 1.49%.
On to `COc1ccc(C)cc1S(=O)(=O)N1CCN(S(=O)(=O)c2cc(C(=O)O)ccc2C)CC1`, for which the inhibition is -3.62%.
The figure for `CCN1CCC2(CC1)N=C(c1ccc(F)cc1)C(=S)N2C(=O)c1ccc(C)cc1` is 7.8%; for `OC1CN=C2Sc3ccccc3N2C1` (centres undefined) it is 12.5%; for `Oc1[nH]c2ccc(Br)cc2c1N=Nc1nn[nH]n1` it is 9.48%.
